Measurements as given in the supplement of paper PMC12340641.
Structures can show the parent of a compound that is named as a salt.

How the values were obtained:
[1] = target: IKZF1 (dCK*-IKZF1 fusion in HEK293FT) (UniProt Q13422); assay: inhibition of IKZF1 HTRF signal (DMSO = 0%, pomalidomide 10 uM = 100%); higher = lower IKZF1 protein level; conditions: compound concentration: 5 uM, overnight (~20 h)
How it was run: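 Percent inhibition of IKZF1 signal was calculated per plate with vehicle and a reference degrader as anchors. The anchors were 0% for vehicle and 100% for the degrader, applied to background-subtracted 665/620 nm time-resolved FRET ratios from a commercial HTRF total-IKZF1 kit. Signal came from HEK293FT cells stably expressing an IKZF1 fusion, treated overnight at 37 °C with 5 μM compound in single wells of 384-well plates.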

HEK293FT dCK*-only = assay: relative growth in counter assay (no AraC = 100%, AraC + DMSO = 0%); higher = more growth rescue independent of IKZF1; conditions: compound concentration: 5 uM; AraC concentration: 0.3 uM; overnight pretreatment + 4 days AraC
How it was run: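 Nuclei were counted by imaging after Hoechst 33342 staining on day 5, in HEK293FT cells (300/well, 384-well) expressing only an engineered kinase construct. Compound at 5 μM went in 2 h after seeding, followed after overnight at 37 °C by a nucleoside suicide substrate at 0.3 μM plus medium for 4 days. Per plate, wells lacking suicide substrate defined 100% and those with substrate plus vehicle defined 0%.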

HEK293FT dCK*-IKZF1 = assay: relative growth recovery (pomalidomide 10 uM = 100%, DMSO = 0%); higher = more growth rescue (IKZF1 fusion degradation); conditions: compound concentration: 5 uM; AraC concentration: 0.3 uM; overnight pretreatment + 4 days AraC
How it was run: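 Means of duplicates from different days are given for growth recovery, normalised per plate against a reference degrader and vehicle. The reference degrader set the 100% level and vehicle the 0% level. HEK293FT cells stably expressing a deoxycytidine kinase–IKZF1 fusion (300/well, 384-well) received 5 μM compound 2 h after seeding and, after overnight at 37 °C, 0.3 μM of a nucleoside suicide substrate plus medium for 4 days. Nuclei stained with Hoechst 33342 were then counted by whole-well imaging on day 5.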

IKZF1 (dCK*-IKZF1 fusion in HEK293FT), sequence (Q13422 whole entry, looked up, the tested form may be a part): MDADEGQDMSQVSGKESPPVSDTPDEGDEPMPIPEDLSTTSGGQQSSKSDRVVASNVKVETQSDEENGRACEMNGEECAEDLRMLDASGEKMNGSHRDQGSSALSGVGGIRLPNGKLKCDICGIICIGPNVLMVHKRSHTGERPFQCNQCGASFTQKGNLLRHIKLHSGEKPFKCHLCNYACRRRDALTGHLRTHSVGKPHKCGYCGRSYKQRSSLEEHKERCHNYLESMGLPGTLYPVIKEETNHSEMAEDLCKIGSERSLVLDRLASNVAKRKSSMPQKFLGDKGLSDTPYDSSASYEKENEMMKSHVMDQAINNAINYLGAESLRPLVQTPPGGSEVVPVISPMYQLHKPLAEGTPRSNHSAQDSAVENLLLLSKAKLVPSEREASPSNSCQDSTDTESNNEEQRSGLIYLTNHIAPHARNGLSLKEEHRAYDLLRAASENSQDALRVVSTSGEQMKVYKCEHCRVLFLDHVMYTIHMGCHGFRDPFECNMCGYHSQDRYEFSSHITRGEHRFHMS

COC(=O)C1=C(C)NC(C)=C(C(=O)OC(C)(C)CN(C)CCC(c2ccccc2)c2ccccc2)C1c1cccc([N+](=O)[O-])c1 (centres undefined) [lercanidipine]
inhibition of IKZF1 HTRF signal [1]: -5.35% | relative growth in counter assay (HEK293FT dCK*-only): -6.01% | relative growth recovery (HEK293FT dCK*-IKZF1): 1.64%

CC1(C)C(/C=C/C=C/C=C/C=C2/N(CCCCS(=O)(=O)[O-])c3ccc4ccccc4c3C2(C)C)=[N+](CCCCS(=O)(=O)[O-])c2ccc3ccccc3c21 [Cardiogreen]
inhibition of IKZF1 HTRF signal [1]: -28.9% | relative growth in counter assay (HEK293FT dCK*-only): -5.7% | relative growth recovery (HEK293FT dCK*-IKZF1): 0.4%

N=c1ccn2c(n1)O[C@H]1[C@H](O)[C@@H](CO)O[C@H]12 [Cyclocytidine HCl]
inhibition of IKZF1 HTRF signal [1]: -19.3% | relative growth in counter assay (HEK293FT dCK*-only): -34% | relative growth recovery (HEK293FT dCK*-IKZF1): -12.9%

CCc1oc2ccccc2c1C(=O)c1cc(Br)c(O)c(Br)c1
inhibition of IKZF1 HTRF signal [1]: 11.6% | relative growth in counter assay (HEK293FT dCK*-only): -6.05% | relative growth recovery (HEK293FT dCK*-IKZF1): -2.28%

c1cncc(CN2CCC(n3ncc4c(N5CCOCC5)nc(-c5ccc6[nH]ccc6c5)nc43)CC2)c1
inhibition of IKZF1 HTRF signal [1]: 30.4% | relative growth in counter assay (HEK293FT dCK*-only): -26.4% | relative growth recovery (HEK293FT dCK*-IKZF1): -11.3%

C=C1C(=O)O[C@@H]2C=C(C)CCC=C(C)CC[C@@H]12 [costunolide]
inhibition of IKZF1 HTRF signal [1]: -26.8% | relative growth in counter assay (HEK293FT dCK*-only): -18.2% | relative growth recovery (HEK293FT dCK*-IKZF1): -0.955%

CCCCC(CC)COc1ccc(-c2nc(-c3ccc(OC)cc3)nc(-c3ccc(OCC(CC)CCCC)cc3O)n2)c(O)c1 (centres undefined)
inhibition of IKZF1 HTRF signal [1]: -35.1% | relative growth in counter assay (HEK293FT dCK*-only): 12.9% | relative growth recovery (HEK293FT dCK*-IKZF1): 1.75%

Nc1ncn([C@@H]2O[C@H](CO)[C@@H](O)[C@H]2O)c(=O)n1
inhibition of IKZF1 HTRF signal [1]: -45.6% | relative growth in counter assay (HEK293FT dCK*-only): -13.2% | relative growth recovery (HEK293FT dCK*-IKZF1): -5.21%

O=C(Nc1cccc(C(F)(F)F)c1)Nc1ccc(Br)cc1-c1nnn[nH]1
inhibition of IKZF1 HTRF signal [1]: -23.4% | relative growth in counter assay (HEK293FT dCK*-only): -0.22% | relative growth recovery (HEK293FT dCK*-IKZF1): -2.33%

Nc1ccc(/N=N/c2ccccc2)c(N)n1
inhibition of IKZF1 HTRF signal [1]: -28.9% | relative growth in counter assay (HEK293FT dCK*-only): -3.22% | relative growth recovery (HEK293FT dCK*-IKZF1): -1.03%

Clc1ccc2c(N3CCN(CCCN4CCN(c5ccnc6cc(Cl)ccc56)CC4)CC3)ccnc2c1
inhibition of IKZF1 HTRF signal [1]: 17% | relative growth in counter assay (HEK293FT dCK*-only): 3.87% | relative growth recovery (HEK293FT dCK*-IKZF1): -1.17%

CN(C)C1CCN(C(=O)c2ccc(NC(=O)Nc3ccc(-c4nc(N5CCOCC5)nc(N5CCOCC5)n4)cc3)cc2)CC1
inhibition of IKZF1 HTRF signal [1]: 27.3% | relative growth in counter assay (HEK293FT dCK*-only): -6.76% | relative growth recovery (HEK293FT dCK*-IKZF1): -0.95%

CCCCCCCCCCC(CO)CCCCCCCC (centres undefined) [2-Octyldodecan-1-ol]
inhibition of IKZF1 HTRF signal [1]: -45% | relative growth in counter assay (HEK293FT dCK*-only): -4.55% | relative growth recovery (HEK293FT dCK*-IKZF1): -2.31%

CCCCCCCCCCCC1=C(O)C(=O)C=C(O)C1=O [embelin]
inhibition of IKZF1 HTRF signal [1]: -30.8% | relative growth in counter assay (HEK293FT dCK*-only): -6.94% | relative growth recovery (HEK293FT dCK*-IKZF1): -3.97%

CCc1c2c(nc3ccc(OC(=O)N4CCC(N5CCCCC5)CC4)cc13)-c1cc3c(c(=O)n1C2)COC(=O)[C@]3(O)CC [irinotecan]
inhibition of IKZF1 HTRF signal [1]: 41.6% | relative growth in counter assay (HEK293FT dCK*-only): -35.4% | relative growth recovery (HEK293FT dCK*-IKZF1): -13.9%

C1CCC(N/C(=N/C23CC4CC(CC(C4)C2)C3)N2CCOCC2)CC1
inhibition of IKZF1 HTRF signal [1]: -35.4% | relative growth in counter assay (HEK293FT dCK*-only): 13% | relative growth recovery (HEK293FT dCK*-IKZF1): 1.62%

Clc1ccc(COC(Cn2ccnc2)c2ccc(Cl)cc2Cl)cc1 (centres undefined) [Econazole Nitrate]
inhibition of IKZF1 HTRF signal [1]: -40.1% | relative growth in counter assay (HEK293FT dCK*-only): 3.6% | relative growth recovery (HEK293FT dCK*-IKZF1): 4.02%

CC(C)(C)c1ccc(-c2nc3ccccc3[nH]2)cc1
inhibition of IKZF1 HTRF signal [1]: -0.19% | relative growth in counter assay (HEK293FT dCK*-only): 3.59% | relative growth recovery (HEK293FT dCK*-IKZF1): 11.5%

O=C(OC)C1=C(C)NC(C)=C(C(OCCCN3CCC(C4=CC=CC=C4)(C5=CC=CC=C5)CC3)=O)[C@@H]1[C@]2=CC=CC([N+]([O-])=O)=C2 [dexniguldipine]
inhibition of IKZF1 HTRF signal [1]: -24.7% | relative growth in counter assay (HEK293FT dCK*-only): -15.1% | relative growth recovery (HEK293FT dCK*-IKZF1): -5.83%

Nc1ccc2cc3ccc(N)cc3nc2c1
inhibition of IKZF1 HTRF signal [1]: 62.9% | relative growth in counter assay (HEK293FT dCK*-only): -35.1% | relative growth recovery (HEK293FT dCK*-IKZF1): -15%

CN1CCN(CCCN2c3ccccc3Sc3ccc(C(F)(F)F)cc32)CC1
inhibition of IKZF1 HTRF signal [1]: 5.07% | relative growth in counter assay (HEK293FT dCK*-only): 23.1% | relative growth recovery (HEK293FT dCK*-IKZF1): 3.05%

CC(=O)N(OCc1ccccc1)[C@@H]1c2cc(C#N)ccc2OC(C)(C)[C@H]1O
inhibition of IKZF1 HTRF signal [1]: -1.85% | relative growth in counter assay (HEK293FT dCK*-only): 4.48% | relative growth recovery (HEK293FT dCK*-IKZF1): -0.925%

CCCCOC(=O)c1ccc(N)cc1
inhibition of IKZF1 HTRF signal [1]: -30.3% | relative growth in counter assay (HEK293FT dCK*-only): -2.73% | relative growth recovery (HEK293FT dCK*-IKZF1): -0.295%

CC[C@@]1(O)C(=O)OCc2c1cc1n(c2=O)Cc2cc3cc(O)ccc3nc2-1 [10-Hydroxycamptothecin]
inhibition of IKZF1 HTRF signal [1]: 38.4% | relative growth in counter assay (HEK293FT dCK*-only): -34% | relative growth recovery (HEK293FT dCK*-IKZF1): -13.2%

Cc1cc(N)c2ccccc2[n+]1CCCCCCCCCC[n+]1c(C)cc(N)c2ccccc21
inhibition of IKZF1 HTRF signal [1]: -29.5% | relative growth in counter assay (HEK293FT dCK*-only): -14.5% | relative growth recovery (HEK293FT dCK*-IKZF1): -3.15%

O=c1[nH]c(=O)n([C@H]2C[C@H](O)[C@@H](CO)O2)cc1F [Floxuridine]
inhibition of IKZF1 HTRF signal [1]: 14.5% | relative growth in counter assay (HEK293FT dCK*-only): -29.6% | relative growth recovery (HEK293FT dCK*-IKZF1): -9.7%

CCCSc1ccc2[nH]c(NC(=O)OC)nc2c1
inhibition of IKZF1 HTRF signal [1]: -15.2% | relative growth in counter assay (HEK293FT dCK*-only): -32.2% | relative growth recovery (HEK293FT dCK*-IKZF1): -11.2%

CC1CC(OC(=O)C(O)c2ccccc2)CC(C)(C)C1 (centres undefined)
inhibition of IKZF1 HTRF signal [1]: -11.2% | relative growth in counter assay (HEK293FT dCK*-only): 0.99% | relative growth recovery (HEK293FT dCK*-IKZF1): -2.85%

CN(CC3)C[C@@H](O)[C@H]3[C@]1=C(OC(C4=CC=CC=C4Cl)=CC2=O)C2=C(O)C=C1O [alvocidib]
inhibition of IKZF1 HTRF signal [1]: -30.5% | relative growth in counter assay (HEK293FT dCK*-only): -35.2% | relative growth recovery (HEK293FT dCK*-IKZF1): -12.5%

O=C(NCc1ccc(OC(F)(F)F)cc1)C1c2ccccc2C(=O)N1C1CCOCC1 (centres undefined)
inhibition of IKZF1 HTRF signal [1]: -25.8% | relative growth in counter assay (HEK293FT dCK*-only): -2.6% | relative growth recovery (HEK293FT dCK*-IKZF1): -1.02%

Cc1cccc(C)c1NC(=O)C[N+](C)(C)C
inhibition of IKZF1 HTRF signal [1]: -41.2% | relative growth in counter assay (HEK293FT dCK*-only): 0.1% | relative growth recovery (HEK293FT dCK*-IKZF1): -1.7%

COc1cc([C@@H]2c3cc4c(cc3[C@@H](O[C@@H]3O[C@@H]5CO[C@@H](C)O[C@H]5[C@H](O)[C@H]3O)[C@H]3COC(=O)C23)OCO4)cc(OC)c1O (some centres undefined) [Etoposide]
inhibition of IKZF1 HTRF signal [1]: -10.2% | relative growth in counter assay (HEK293FT dCK*-only): -34.7% | relative growth recovery (HEK293FT dCK*-IKZF1): -12.9%

COc1c(C)c2c(c(O)c1C/C=C(\C)CCC(=O)O)C(=O)OC2
inhibition of IKZF1 HTRF signal [1]: -27.2% | relative growth in counter assay (HEK293FT dCK*-only): -31.1% | relative growth recovery (HEK293FT dCK*-IKZF1): -11.7%
